# Screening data (PubChem BioAssay)
# IDE inh: human IDE inhibitors in live cells, primary screen, fluorescence polarization, HEK cells, FAbetaB substrate | Insulin-degrading enzyme (Homo sapiens), P14735 | inhibition, % at 5.59 µM | FAbetaB cleavage | 0.41% of 320,000 active;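 active means percent inhibition above the average of all tested compounds plus 3 SD, set per screening campaign, cut at about 16% in these data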;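 further: IDE supplied by intact live HEK cells; FP after avidin binding of uncleaved biotin substrate so inhibition keeps polarization high; 0% = DMSO wells and 100% = 60 µM reference IDE inhibitor Ii1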
# HDAC3 inhib: HDAC3 deacetylase inhibitors, primary screen, biochemical, fluorescence, cell-free homogeneous | AID 2718, 2010 | 0.15% of 320,000 active | Histone deacetylase 3 (Homo sapiens), O15379 | inhibition, % at 8.3 µM | recombinant HDAC3, fluorogenic peptide/trypsin coupled; in the data active means inhibition above about 26%, passing the limit was not always enough
# Target sequence (O15379 whole entry, looked up): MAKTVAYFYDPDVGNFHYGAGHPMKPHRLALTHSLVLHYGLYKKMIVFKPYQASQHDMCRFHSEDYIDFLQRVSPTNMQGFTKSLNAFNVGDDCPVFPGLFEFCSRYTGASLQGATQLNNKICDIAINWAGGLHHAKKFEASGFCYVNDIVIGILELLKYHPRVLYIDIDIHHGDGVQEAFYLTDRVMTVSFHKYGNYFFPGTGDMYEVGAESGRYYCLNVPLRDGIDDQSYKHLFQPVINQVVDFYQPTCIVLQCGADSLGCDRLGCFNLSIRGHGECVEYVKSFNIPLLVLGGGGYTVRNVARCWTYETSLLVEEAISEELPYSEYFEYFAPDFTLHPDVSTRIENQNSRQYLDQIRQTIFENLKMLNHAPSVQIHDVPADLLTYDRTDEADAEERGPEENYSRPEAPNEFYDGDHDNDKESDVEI
# IDE cell activ: human IDE activators in live cells, primary screen, fluorescence polarization, HEK cells, FAbeta-B substrate | FAbeta-B cleavage; 0% vehicle, 100% cell-free pure enzyme wells | activation, % at 5.96 µM | 0.073% of 340,000 active | AID 493087, 2011;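 active means activation above the mean of all tested compounds plus 3 SD, set per screening campaign, cut at about 17% in these data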
# Mot1-301 SUMO: yeast Mot1-301 growth rescue at high temperature, primary screen, SUMOylation pathway inhibitor project, S. cerevisiae, ATP luminescence, 38.5C. S. cerevisiae Mot1-301 growth rescue; percent above DMSO median, 100 means doubled. growth rescue, % at 18.8 µM. 1% of 320,000 active;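 active means every valid replicate shows activation above 250% relative to neutral control wells; inactive means the rest, any valid replicate at or below 250%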;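 further: OY570 slx delta 5 strain wells were the positive control but not used for scaling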
# LANA-H2A inh: blockers of LANA interaction with H2A/H2B – biochemical, FP readout, HTS, primary screen; Protein LANA1 (Human herpesvirus 8 type P (isolate GK18)), Q9QR71; cell-free LANA-H2A/H2B peptide, fluorescence polarization; inhibition, % (concentration not given with the values); 0.6% of 320,000 active; in the data active means inhibition mostly above about 10%, no sharp cut-off; inactive means mostly below about 6.7%
# Active calls of the source: *; i = inactive; ? = inconclusive; . = not tested or not shown; + = active, no number. Compounds with a hit are over-represented: about 2.1% of the library has one in this group of screens.
SMILES,IDE inh,HDAC3 inhib,IDE cell activ,Mot1-301 SUMO,LANA-H2A inh
COC(=O)c1nnn(-c2nonc2N)c1CN1CCCC1,4,-6,0,1,2
CCOC(=O)C1CCCN(C(=O)/C=C/c2cc(OC)c(OC)c(OC)c2)C1 (stereo not given),8,4,3,3,-7
CCC(C)N(C(=O)c1csnn1)C(C(=O)NCc1ccc(F)cc1)c1ccccc1 (stereo not given),1,1,-2,-9,5
CN(c1ccc(O)cc1)c1nc(-c2ccccc2)cs1,11,-3,-8,55,+
C(=Cc1c[nH]c2ccccc12)c1nccc2ccccc12,.,.,-8,.,.
CC(=O)Nc1c2c(nn1-c1cccc(Cl)c1)CS(=O)(=O)C2,3,?,2,6,-2
Fc1ccc(C2=CC(c3ccc(Br)o3)n3ncnc3N2)cc1 (stereo not given),92*,3,-67,30,20
COc1ccc(NC(=O)C2CCN(S(C)(=O)=O)CC2)cc1Cl,4,0,0,325*,4
COc1ccc([N+](=O)[O-])cc1N(CC(=O)N1CCCC1)S(C)(=O)=O,1,5,9,355*,4
O=C(OCCN1C(=O)c2cccc3c(N4CCOCC4)ccc(c23)C1=O)c1ccc(Cl)cc1,1,-10,-17,21,12*
COc1cc(C=O)c(-c2c(C=O)cc(OC)c3c2OCO3)c2c1OCO2,2,3,7,69,0
O=S(=O)(Nc1ccc(Cl)cc1)c1ccc(N2CCOCC2)c(NC(=S)NCCN2CCOCC2)c1,1,8,-5,1,-2
CC(Sc1nnc(C2CC2)n1C1CC1)C(=O)Nc1cccc(S(=O)(=O)N(C)C)c1 (stereo not given),-2,-4,0,-1,+
CCCCNC(=O)COn1nnc2ccc(S(=O)(=O)N3CCOCC3)cc21,0,-2,1,-23,2
CCCC(=O)Nc1sc(Cc2ccccc2)c(C)c1C(N)=O,6,4,-6,-4,0
Cc1ccccc1OCCSc1nc2ccccc2n1CCC(=O)O,2,0,2,-29,-3
C=CCn1c(SCC(=O)OCc2ccccc2)nc2c1c(=O)n(C)c(=O)n2C,4,2,-5,4,-1
Cc1ccsc1C(=O)N1CCN(S(=O)(=O)c2cccs2)CC1,1,-4,-2,-15,149*
COc1ccc(OC)c(-c2c3cc(O)c(=O)cc-3oc3cc(O)c(O)cc23)c1,39*,1,-113,-36,.
O=C1CCN(Cc2cccnc2)CCN1[C@H](CO)Cc1ccccc1,4,-6,3,19,5
CC(C)OCCCNC(=O)c1cc(S(=O)(=O)N2CCc3ccccc32)cn1C,-1,.,-1,-14,6
Cc1cc(C)cc(C(=O)Nc2ccc3[nH]c(=O)[nH]c3c2)c1,6,4,-3,366,-8
COc1ccc(-c2nc(Cn3c(SCc4cccc(F)c4)nc4ccncc43)c(C)o2)cc1OC,-3,-1,-3,-10,-4
CCOc1ccc(S(=O)(=O)Nc2ccc3c(c2)n(C)c(=O)n3C)cc1,-1,-5,3,2,4
CCOCC(=O)N1CCC(Cc2ccccc2)CC1,6,-5,.,26,-10
SMILES,IDE inh,HDAC3 inhib,IDE cell activ,Mot1-301 SUMO,LANA-H2A inh
O=C(CN1CCC(NC(=O)Nc2ccc(F)cc2)CC1)Nc1ccccc1[N+](=O)[O-],3,6,-4,-2,1
COCCCNCCOCCSc1ccc(Cl)cc1,0,.,8,279*,.
C[C@H](CO)N1C[C@H](C)[C@@H](CN(C)C(=O)Nc2ccc(C(F)(F)F)cc2)Oc2ccc(NC(=O)Nc3ccc(C(F)(F)F)cc3)cc2C1=O,0,35*,-1,-8,-2
CCCn1c(O)c(N=NC(=O)CNC(=O)/C=C/c2ccc(OC)cc2)c2ccccc21,6,8,3,-16,2
O=C(Cc1ccc(Cl)cc1)N1CCc2ccccc2C1,4,-2,-3,58,20*
CC(=O)c1ccc(N/N=C2/CCCNC2=O)cc1,-6,4,.,3,0
Cn1nc([N+](=O)[O-])nc1Oc1ccccc1C(=O)N1CCOCC1,0,-6,3,14,+
CC(=O)Nc1ccc(S(=O)(=O)Nc2ncccn2)cc1,3,-5,2,3,-4
COc1cccc(NC(=O)CN(C)C(=O)C2CC(=O)N(CCc3ccc(OC)c(OC)c3)C2)c1 (stereo not given),.,.,8,.,.
O=C(N/N=C/c1cccc2ccccc12)C(=O)N1CCCC1,-3,-17,-2,129,3
CCN1CC(C)(C)N(C(=O)c2ccccc2)CC1(C)C,.,.,-2,.,.
BrC(=C\c1ccccc1)/C=N/Nc1nc(N2CCOCC2)nc(N2CCOCC2)n1,2,12,1,-25,0
CCOc1ccc(CN(C)C(=O)c2cc(S(=O)(=O)N3CCCC3)ccc2C)cc1,-1,-6,-1,165,3
O=C(CSc1nnc(-c2ccccc2Br)o1)N1CCOCC1,0,-4,-5,5,20*
O=C(NC1CCC(O)CC1)c1ccc(NS(=O)(=O)c2cccc([N+](=O)[O-])c2)cc1 (stereo not given),7,17,7,25,24*
CNC(=S)NNC(=O)c1ccc(=O)n(Cc2cccc(C(F)(F)F)c2)c1,0,1,.,-13,-1
Cc1cc(OCC(=O)NC2CC2)c2c(C)cc(=O)oc2c1,1,-16,3,-5,13*
Cc1ccc(-c2cc(N)nc(-c3ccccc3)c2)cc1,1,-1,6,261,31*
O=C(CSC1=NCCS1)NC(NC(=O)CSC1=NCCS1)c1ccccc1,6,-9,5,-9,16*
CC1CN(CCOc2ccc(Cl)cc2Cl)CC(C)O1 (stereo not given),2,5,2,272*,0
CCc1nnc(NC(=O)COc2ccc3c(c2)OCO3)s1,0,2,4,260*,2
O=C(C1=C(O)C(=O)N(CCCN2CCOCC2)C1c1ccccn1)c1cc2ccccc2o1 (stereo not given),10,6,-2,-18,28*
Cc1nn(S(=O)(=O)c2ccc(Cl)cc2)c(C)c1Sc1ccc([N+](=O)[O-])cc1,-3,-11,1,-20,12*
O=C(COc1ccc2cc(-c3ccccc3)c(=O)oc2c1)NCC1CCC(C(=O)O)CC1 (stereo not given),12,0,3,988*,-6
